# Data: PubChem BioAssay AID1347041 (National Center for Advancing Translational Sciences (NCATS), 2019)
# Where “and” joins values, the source holds several entries; their conditions need not be identical. Identical values can stand only once. The whole screen tested about 480,000 compounds, of which about 740 (0.15%) were called active. This is one part of a sample in which actives are shown more often than they occur. No stated cut-off is given here; in the data, active means activity change below about -30%; inconclusive means mostly about -25% to -30%; inactive means weaker than that. Some structures have more than one record in an assay (separate samples or runs), and their calls can disagree.
# Target: L-lactate dehydrogenase A chain (Homo sapiens) (UniProt P00338)
# Assay: qHTS assay for inhibitors of human lactate dehydrogenase;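 further: values are at about 110 or 230 µM; plate controls were DMSO wells for no effect and wells without enzyme for full effect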
# Details: purified LDHA, NADH/diaphorase-resazurin fluorescence; stronger effect = lower value
# Procedure, shortened: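 Remaining NADH was detected by diaphorase (0.133 mg/mL) converting 37 µM resazurin to fluorescent resorufin, read at 0 and 20 minutes. The preceding 5-minute room-temperature reaction used 2 nM LDHA, 0.2 mM sodium pyruvate and 0.06 mM NADH at pH 7.4.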
row,SMILES,activity change
1,CC(C)CCn1c(=O)[nH]c(=O)c2c3c(cnc21)C(=O)CC(c1ccc(F)cc1)C3 (centres undefined),8.23% (inactive)
2,CCNC(=O)c1nnc(C(=O)Nc2cccc(Cl)c2)s1,6.18% (inactive)
3,O=C(CCc1ncc(-c2ccccc2F)o1)NCc1ccc2c(c1)OCO2,9.36% (inactive)
4,Cc1cc(N2CCC(C)CC2)n2nc(-c3ccccc3)nc2n1,7.05% (inactive)
5,Cc1cc(C)c(/C=N/NC(=O)c2ccccc2)c(C)c1,4.2% (inactive)
6,CN1CCN(CCC2(Cc3ccccc3)CCOC(C)(C)C2)CC1 (centres undefined),-4.19% (inactive)
7,NC(N)=Nc1ccc(F)cc1,0.928% (inactive)
8,Cc1ccc2oc(C(=O)Nc3ccccc3F)cc(=O)c2c1,7.9% (inactive)
9,COc1cccc(CNC(C)C(=O)Nc2ccc(S(=O)(=O)N3CCCC3)cc2)c1 (centres undefined),-0.452% (inactive)
10,Clc1cc(Cl)c(N/N=C/c2ccc(Br)cc2)c(Cl)c1,1.46% (inactive)
11,CCOC(=O)/C=C/c1cc(C(=O)OCC)c(/C=C/C(=O)OCC)cc1C(=O)OCC,-12.2% (inactive)
12,O=C1CN(CC(=O)Nc2c(Cl)cc(Cl)cc2Cl)CCN1,-9.74% (inactive)
13,CCN(CC)C(=O)c1ccc(CSC(F)F)o1,-3.64% (inactive)
14,CC1CCCN(CCOCCOc2ccccc2-c2ccccc2)C1 (centres undefined),-8.67% (inactive)
15,N#Cc1cc(NCC(=O)N2CCNC2=O)ccc1Cl,-31.1% (active)
16,Cn1c(=O)n(C)c2cc(SCc3ccco3)c(NC(=O)c3ccc(C(C)(C)C)cc3)cc21,-5.57% (inactive)
17,O=C1C2C3C=CC(C3)C2C(=O)N1c1ccc(S(=O)(=O)Nc2nccs2)cc1 (centres undefined),-9.54% (inactive)
18,O=C(O)c1c(Br)c(Br)c(Br)c(Br)c1C1c2ccc(O)cc2Oc2cc(O)ccc21,-47.5% (active)
19,O=C(O)COCCOCC(=O)O,-30% (active)
20,CC1CCC(C(C)C)C(NC(=O)c2ccccc2)C1 (centres undefined),0.148% (inactive)

row,SMILES,activity change
1,Cc1ccc(S(=O)(=O)N2CCN(C(=O)Cc3sc(C)nc3-c3ccc(F)cc3)CC2)c(C)c1,1.74% (inactive) and -33% (active)
2,CCc1n[nH]c(=S)n1/N=C/c1c[nH]c2ccc(Br)cc12,-11% (inactive)
3,Cc1nc2cc(NC(=O)COc3ccccc3C(C)(C)C)ccc2o1,3.35% (inactive)
4,O=C(Nc1ccc(N2CCOCC2)cc1)c1ccc2c(c1)S(=O)(=O)c1ccccc1C2=O,0.869% (inactive)
5,O=S(=O)(Cc1nnnn1-c1ccccc1)c1ccccc1,0.923% (inactive) and -41.4% (active)
6,CC(NC(=O)c1nccnc1N)c1ccco1 (centres undefined),-5.25% (inactive)
7,CCOc1ccccc1NC(=O)Cc1c(C)[nH]n(-c2nc(-c3ccccc3)cs2)c1=O,-42.8% (active)
8,c1coc(CNc2ccc3c(c2)ncn3C2CCCCC2)c1,13.3% (inactive)
9,C=CCOc1ccc(NC(C)=O)cc1,8.6% (inactive)
10,O=C(NN=Cc1ccccc1O)NN=Cc1ccccc1O,-72% (active)
11,C=CC(=O)OCCOCCOCCOCCOC(=O)C=C,-3.09% (inactive)
12,COc1ccc(-c2c(C)c3cc(OS(=O)(=O)c4ccc(F)cc4)ccc3oc2=O)cc1OC,1.58% (inactive)
13,CCCCOc1ccc(C(=O)NO)cc1,12.4% (inactive)
14,Fc1ccc(OCc2nn3c(CSc4ccccc4)nnc3s2)cc1,-2.81% (inactive)
15,CCn1c(SCC(=O)NCC(F)(F)F)nnc1-c1ccncc1,-0.908% (inactive)
16,CCc1nc(C#N)c(NCC(c2cccs2)N2CCOCC2)o1 (centres undefined),4.58% (inactive)
17,O=C(COc1ccccc1C(=O)Nc1ccccc1)NC1CC1,2.72% (inactive)
18,NS(=O)(=O)c1ccc(N2C(=O)C3C4CC(C(Br)C4Br)C3C2=O)cc1 (centres undefined),-58.8% (active)
19,O=C(CN1CCN(CC(=O)c2c[nH]c3ccccc23)CC1)NC1CC1,0.902% (inactive)
20,Cc1nc2nc(CN)nn2c(C)c1CCC(=O)NC1CCCCC1,10.1% (inactive)

row,SMILES,activity change
1,Cc1ccccc1NC(=O)Cc1nnc(SCC(=O)c2ccc(C#N)cc2)n1C,2.1% (inactive)
2,CC1(C)CC(N2CCN(C(c3ccccc3)c3ccccc3)CC2)=CC(=[N+]2CCCCC2)C1,-64.6% (active)
3,CC(Sc1nc2cc(S(=O)(=O)N3CCCCC3)ccc2o1)C(=O)Nc1cccc(Cl)c1 (centres undefined),6.97% (inactive)
4,CCCn1c(N)c(-c2csc(Nc3ccc(F)cc3)n2)c(=O)n(C)c1=O,2.91% (inactive)
5,Cc1cc(C)n2ncc(-c3noc(C(=O)NC4CCCC4)n3)c2n1,-0.0013% (inactive)
6,O=C(OCc1ncc(-c2ccccc2)o1)c1c(F)cccc1Cl,-4% (inactive)
7,CC(C)(C)c1ccc(-c2nnc(SCC(=O)NC(=O)NC3CCCC3)n2Cc2ccco2)cc1,9.16% (inactive)
8,Cc1c(CC(=O)NCCCN2CCOCC2)c(=O)oc2cc(O)ccc12,1.59% (inactive)
9,O=C(N/N=C/c1ccccc1OCCOc1ccc([N+](=O)[O-])cc1)Nc1ccccc1,-7.59% (inactive)
10,CCC(CC)(Cc1nc2ccccc2s1)C(=O)Nc1ccc(N2CCOCC2)cc1,5.36% (inactive)
11,Cc1c(C(=O)C(=O)NC(C)c2ccccc2)c2ccccc2n1C (centres undefined),-3.86% (inactive)
12,O=C(NC1(C(F)(F)F)C(=O)Nc2c1c(=O)[nH]c(=O)n2Cc1ccco1)c1ccco1 (centres undefined),-33.9% (active)
13,O=S(=O)(c1ccc2c(c1)OCCO2)c1nc(-c2cccc(Cl)c2)oc1N1CCOCC1,-9.35% (inactive)
14,CC(C)(C)c1ccc(/C=N/NC(=O)c2ccccc2)cc1,12.2% (inactive)
15,CC1CCN(C(=O)C(C)n2cnc3c2c(=O)n(C)c(=O)n3C)CC1 (centres undefined),1.51% (inactive)
16,O=C(O)C(Sc1nc(-c2ccccc2)cc(C(F)(F)F)n1)c1ccccc1 (centres undefined),13.5% (inactive)
17,O=S(=O)(Cc1nnnn1-c1ccc(Br)cc1)c1ccc(F)cc1,-2.83% (inactive)
18,O=C(O)C1CCN(c2ccc3nnc(C(F)(F)F)n3n2)CC1,-1.19% (inactive)
19,O=C(Cc1c[nH]c2ccccc12)Nc1cc(F)cc(F)c1,0.607% (inactive)
